Shown is part of a subset that was picked to be rich in hits.
KDM5B inh – blocks human KDM5B histone demethylase activity; Q9UGL1; AID 1347165; KDM5B demethylase, FDH-coupled NADH fluorescence (FDH is formaldehyde dehydrogenase); Potency, µM (titrated, usually from 57.7 µM), actives largely listed as inhibitors; 220,000 compounds, 2.6% hits; active means well fitted inhibition curve with a large enough effect; further: 0% is about no effect; nearly all actives have a fitted effect of over 70% in size
Target sequence (Q9UGL1 whole entry, looked up): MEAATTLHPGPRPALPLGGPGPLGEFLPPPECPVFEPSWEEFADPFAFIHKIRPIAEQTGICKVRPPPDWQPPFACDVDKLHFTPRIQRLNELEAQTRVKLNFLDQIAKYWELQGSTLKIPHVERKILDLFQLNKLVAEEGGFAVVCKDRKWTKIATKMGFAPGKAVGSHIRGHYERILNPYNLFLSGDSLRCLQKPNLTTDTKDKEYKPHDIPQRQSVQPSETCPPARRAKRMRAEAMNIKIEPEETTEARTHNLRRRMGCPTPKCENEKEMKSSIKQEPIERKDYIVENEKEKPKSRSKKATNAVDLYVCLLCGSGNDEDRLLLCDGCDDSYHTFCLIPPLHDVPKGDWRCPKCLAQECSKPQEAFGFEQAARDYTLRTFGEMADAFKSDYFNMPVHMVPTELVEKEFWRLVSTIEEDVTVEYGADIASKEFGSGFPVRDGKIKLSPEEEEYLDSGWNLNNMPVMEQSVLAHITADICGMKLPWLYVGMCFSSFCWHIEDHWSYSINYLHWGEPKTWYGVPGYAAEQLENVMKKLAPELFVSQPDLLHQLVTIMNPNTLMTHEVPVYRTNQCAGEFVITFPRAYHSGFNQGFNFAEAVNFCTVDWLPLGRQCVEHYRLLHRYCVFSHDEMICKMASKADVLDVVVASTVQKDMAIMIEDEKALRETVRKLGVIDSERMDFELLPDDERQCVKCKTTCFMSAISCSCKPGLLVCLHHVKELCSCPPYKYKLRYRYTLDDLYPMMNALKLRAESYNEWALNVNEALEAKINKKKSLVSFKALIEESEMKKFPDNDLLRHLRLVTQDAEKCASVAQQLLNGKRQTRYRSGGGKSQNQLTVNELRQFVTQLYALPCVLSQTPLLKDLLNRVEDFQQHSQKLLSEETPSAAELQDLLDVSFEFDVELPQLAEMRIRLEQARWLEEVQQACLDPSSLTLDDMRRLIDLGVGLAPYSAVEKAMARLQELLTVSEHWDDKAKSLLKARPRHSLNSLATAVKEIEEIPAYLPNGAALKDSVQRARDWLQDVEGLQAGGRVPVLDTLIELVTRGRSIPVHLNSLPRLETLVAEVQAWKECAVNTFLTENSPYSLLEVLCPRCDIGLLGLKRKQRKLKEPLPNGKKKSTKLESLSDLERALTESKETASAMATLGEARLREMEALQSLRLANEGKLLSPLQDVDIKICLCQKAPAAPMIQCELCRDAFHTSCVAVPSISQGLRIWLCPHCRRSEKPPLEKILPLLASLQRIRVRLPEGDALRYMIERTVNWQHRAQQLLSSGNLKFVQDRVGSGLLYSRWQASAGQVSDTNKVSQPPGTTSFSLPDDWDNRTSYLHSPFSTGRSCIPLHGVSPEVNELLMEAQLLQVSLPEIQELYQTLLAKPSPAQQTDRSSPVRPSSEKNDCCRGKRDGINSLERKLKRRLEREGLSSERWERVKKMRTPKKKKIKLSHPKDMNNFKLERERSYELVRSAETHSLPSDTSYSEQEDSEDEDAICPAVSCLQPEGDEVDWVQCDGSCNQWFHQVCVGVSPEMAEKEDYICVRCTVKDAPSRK
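Measured: NADH fluorescence change, 30 min, RT. System: KDM5BΔAP 200 nM final, H3K4me3 peptide, α-KG, Fe(II), ascorbate, NAD⁺ plus FDH, pH 7.5 HEPES. Compounds: titrated, 10 min pre-incubation with enzyme.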
The depositor's hits bear a star; i = inactive; ! = not active in a repeat. Potency means the concentration at half of the fitted maximal effect.

SMILES | KDM5B inh
O=C(COc1ccccc1)N1CCC([C@@H]2CNC[C@H]2CO)CC1 | i
Cc1noc(-c2ccn3c(CNC(=O)c4ccc(F)c(Cl)c4)nnc3c2)n1 | 25.1µM*
Cc1noc(C)c1CCC(=O)NC1CCCc2c1[nH]c1c(Cl)cccc21 (centres undefined) | i
Cc1ccc(CN2CCCC(c3nc(-c4cccnc4)no3)CCNC(=O)CC2)s1 (centres undefined) | i
CCC(=O)n1nc(-c2ccc(OC)cc2)nc1SCc1ccccc1 | i
COc1cccc(F)c1-c1ccc(COc2ccc3c(cnn3CCC(=O)O)c2)cc1 | i
COc1ccc(NC(=O)c2ccc3c(c2)NC(=O)CS3)cn1 | i
CC(C)COc1cc(=O)n2c(c1C(=O)NCc1ccc(C(F)(F)F)cc1)CCCCC2 | i
CC(C)N1CCC2(CC1)CN(C(=O)c1ccccn1)Cc1ccccc1O2 | i
c1csc(-c2nc3ccncc3[nH]2)c1 | 31.6µM*
O=C(CN1CC2CC(C1)[C@H]1CCCC(=O)N1C2)NCCCN1CCCCC1 (some centres undefined) | i
CNC(=O)c1cccc(-c2cnc(Nc3ccncc3)c3c2CCO3)c1 | i
Cc1noc(C)c1-c1nc(CS(=O)(=O)c2ccc(Cl)cc2)no1 | i
Cc1ccc(NC(=O)CSc2nc3ccncc3[nH]2)cc1F | i
CC1(C)Cc2cccc(OCc3ccc(C(=O)NC4CCCC4)cc3)c2O1 | i
COc1ccnc(-c2nnc3ccc(N(C)Cc4ccccc4)nn23)c1 | i
Cc1ccc(-c2ccc3nnc(CNC(=O)COc4ccccc4)n3n2)cc1C | 28.2µM*
CC1(C(=O)NCc2ccccc2)COCc2cnc(Nc3ccccc3)nc21 (centres undefined) | i
CC(C)NC(=O)c1ccc(Cn2cnc3ccccc3c2=O)cc1 | i
CC1CCCC(NC(=O)CCCc2cccs2)C1C (centres undefined) | i
Cc1nc(C2CC(NC(=O)c3cnc(N)nc3C(F)(F)F)C2)cc(=O)[nH]1 (centres undefined) | 28.2µM*
COc1ccc(S(=O)(=O)N(C)Cc2cnn(C)c2)cc1OC | i
O=C(Cn1nc(C(=O)O)c2ccccc2c1=O)Nc1c(F)cccc1F | i
C=CCN(CC=C)C(=O)CSc1nnc(-c2c[nH]c3ccccc23)o1 | i
Oc1ccccc1CN1C[C@H](O)C[C@H]1c1nc(-c2ccc(F)cc2)no1 | i
SMILES | KDM5B inh
Cc1ccc(S(=O)(=O)N2CCC(n3cnnc3-c3ccccc3)CC2)c(C)c1 | i
Cc1ccc(CNc2ncccc2C#N)cc1 | i
O=C(c1cccc(OC(F)F)c1)N1CCC(NS(=O)(=O)c2cccs2)CC1 | i
Fc1cccc(Cc2noc(-c3nc(-c4ccc5c(c4)OCO5)no3)n2)c1 | 25.1µM*
O=C1Nc2ccc(-c3ccc4c(c3)OCO4)cc2C(=O)N2CCN(C(=O)NC3CCCCC3)C[C@H]12 | 11.2µM*
COc1ccc(-c2[nH]nc3ncc(-c4cccnc4)nc23)c(C)c1 | i
COc1ccc(CNC(=O)c2cccn2-c2nnc(N3CCCCC3)s2)c(OC)c1 | i
Clc1ccc(Cn2c(CN3CCOCC3)nc3ccccc32)c(Cl)c1 | i
Cc1cc(C)nc(SCC(=O)Nc2ccccc2C(N)=O)n1 | i
COc1ccc(CNC(=O)c2cc3c(N4CCCC4)nc(C)cn3n2)c(OC)c1 | 28.2µM*
CCn1c(C)c(CCC(=O)NCC2CCCO2)c(=O)n2nc(-c3ccccc3OC)cc12 (centres undefined) | i
CN1C[C@@H](NC(=O)c2cccnc2)C[C@H]1c1nc(-c2cccnc2)no1 | i
N#Cc1ccc(S(=O)(=O)N2CCc3c(nc(-c4ccc(F)cc4)[nH]c3=O)C2)cc1 | i
CN(c1ccccc1)c1ccc2nnc(-c3cc(C(=O)NC4CCC(O)CC4)ccn3)n2n1 (centres undefined) | i
c1cncc(-c2n[nH]c(C3CCCCN3)n2)c1 (centres undefined) | i
COc1cc2c(cc1OC)C(C[C@H]1CN(S(=O)(=O)c3ccc(F)cc3)CC[C@H]1CC(=O)O)=NCC2 | i
CNC(=O)c1cc(-c2ccnc(NC(C)=O)c2)cc2c1OCCN2Cc1cccnc1 | 39.8µM*
CCC(C(=O)NCc1nnc2ccc(-c3ccc(OC)cc3)nn12)c1ccccc1 (centres undefined) | 25.1µM*
COc1ccc2[nH]cc(CCNC(=O)c3cc(F)ccc3F)c2c1 | i
CN1C(=O)C2(CCN(C(=O)c3ccn(C(C)(C)C)c3)CC2)c2ccccc21 | i
COc1ccc(C2C3=C(COC3=O)Nc3c2c(=O)[nH]c(=O)n3CC(C)C)cc1 (centres undefined) | i
COCCNc1nc(-c2ccsc2)nc2ccccc12 | i
CC(C)NC(=O)NC(=O)CN(C)C(C)C(C)(C)C (centres undefined) | i
COc1ccc(CNC(=O)Cn2c(=O)nc(-c3ccccc3F)c3cc(Cl)ccc32)cc1 | i
COC(=O)C(O)(c1ccc(N(C)C(=O)Nc2cccc(Cl)c2)cc1)C(F)(F)F (centres undefined) | i
SMILES | KDM5B inh
O=C(Cn1ccc(=O)[nH]c1=O)NC(c1ccc(F)cc1)c1cccs1 (centres undefined) | i
Cn1ncc(N2CCCC(C(=O)NCCCc3ccccc3)C2)cc1=O (centres undefined) | i
CCOc1cc(=O)n2c(c1C(=O)N1CCN(c3ccccc3F)CC1)CCCC2 | i
Cc1ccc(F)cc1-c1nccc2c(=O)cc(N(C)C)oc12 | 39.8µM*
O=C(COc1ccccc1)Nc1cccc2cccnc12 | i
Fc1ccc(N/N=C/c2cccc(Br)c2)c(F)c1 | i
FC(F)(F)c1cccc(CNCc2cccc(C(F)(F)F)c2)c1 | i
CC1=CC(=C(C#N)C#N)CC(C)(C)C1 | i
O=C1c2cc(N3CCOCC3)nc(-c3ccc(F)cc3)c2CN1Cc1ccccc1 | 35.5µM*
Cc1nc(C)c(C(=O)N2CCC3(CC2)CN(c2ncccn2)CC3CO)s1 (centres undefined) | 25.1µM*
O=C1N[C@H](CCC(=O)N2CCN(Cc3ccccc3)CC2)C(=O)Nc2ccccc21 | i
CC(NC(=O)c1ccc2c(c1)CCCC2)c1ccc(F)cc1F (centres undefined) | i
O=C(O)CN1CCN(Cc2ccc(OCCc3ccccc3)cc2)CC1=O | 25.1µM*
CC1(COCC2CC2)COc2ccc(C(=O)NCc3ccccc3)cc2N1 (centres undefined) | 35.5µM*
Cc1ccc(OCc2nc(C3CN(C(=O)c4ccc5nc[nH]c5c4)C3)no2)cc1 | i
Cc1cc(C(=O)NC2CCCc3ccccc32)c2ccccc2n1 (centres undefined) | i
CCOC(=O)CN1CCN(c2nc3c(c(=O)[nH]c(=O)n3C)n2Cc2ccccc2F)CC1 | i
CC(C)NC(=O)NC[C@H]1OC[C@@H](NC2CCNCC2)[C@@H]1O | i
COC(=O)c1sc(=S)n(-c2ccc(Br)cc2)c1N | i
C[C@@H](NC(=O)c1ccc(Cl)cc1)c1onc(-c2ccc(F)cc2)c1C(=O)O | i
COc1ccc(-c2cc(N3CCC(NC(=O)c4cccc(C#N)c4)C3)n[nH]2)cc1 (centres undefined) | i
COc1ccc(-c2cc(N3CCCC(NC(=O)c4cccs4)C3)n[nH]2)cc1 (centres undefined) | i
O=C1CCN(S(=O)(=O)c2ccccc2)CCCN(C(=O)C2CCCCC2)CCN1 | i
O=C(c1cc(=O)c2ccccc2o1)N1CCC(CCN2CCCCC2)CC1 | i
O=C1NC2(CCN([S+](=O)([O-])c3cccc(C(F)(F)F)c3)C2)COc2ccccc21 (centres undefined) | i
SMILES | KDM5B inh
CCNC(=O)O[C@@H]1CO[C@H]2[C@@H]1OC[C@@H]2NC(=S)Nc1ccccc1 | i
O=C(O)c1cc(N2CCOCC2)ccn1 | i
COc1cccc(-c2ccnc3c(-c4ccccc4)c(C)nn23)c1 | i
Cc1cc(C(=O)OC(C)C(=O)Nc2ccccc2F)c(C)o1 (centres undefined) | i
COc1ccc(NC(=O)C2=NO[C@@H]3CN(c4ccccc4)C[C@H]23)cn1 | i
COc1ccc2c(c1)CCCN2C(=O)c1cc2ccc(C)cc2nc1C | i
